Drawing on PubChem BioAssay AID463173 (ICCB-Longwood Screening Facility, Harvard Medical School, 2010), this text covers survival for 89 compounds.

The whole screen tested about 52,000 compounds, of which about 4,300 (8.3%) were called active. No stated cut-off is given here; in the data, active means survival mostly below about 52% (no sharp cut-off); inactive means mostly above about 56%. For the sample, actives were picked, then their nearest neighbours and some compounds at random.

This assay deals with DeltatarO mutant. The assay is described as follows: growth inhibition of S. aureus wild type versus tarO mutant, primary screen, teichoic acid synthesis inhibitors, RN4220, OD600 (AID 463173). The note with it: OD600, 18 h, hits give low values, screened at 18.75 µg/mL (by protocol).
Turning to `O=C(Nc1nnc(S(=O)(=O)Nc2ccccc2)s1)C1CCCCC1`, the survival was 31% (active).
Consider `Cc1ccc(-c2cc3nc(-c4ccccc4)cc(C(F)(F)F)n3n2)cc1`, for which the survival was 69% (inactive).
To `CCC(C)NC(=O)c1cccc(NC(=O)c2nsc3ccccc23)c1` (centres undefined) belongs 74% (inactive); to `CCN(C(=O)C1CCN(S(=O)(=O)c2c(C)noc2/C=C/c2ccc(C)cc2)CC1)c1cccc(C)c1`, 84% (inactive); to `COc1cccc(-c2cc(C(=O)Nc3c(C)nn(Cc4ccccc4Cl)c3C)no2)c1`, 34% (active).
Next, `CCC(C)NC(=O)C1CCN(C(=O)c2ccc(-n3ccc4ccccc43)s2)CC1` (centres undefined): 81% (inactive); `O=C1/C(=C/c2ccccc2O)CC/C1=C\c1ccccc1O`: 55% (active); `COc1ccc2c(c1)N(C)/C(=C1/SC(=O)N(c3ccccc3)C1=O)S2`: 94% (inactive).
For `Cc1cccc(NC(=O)Cn2c(=O)oc3cc(S(=O)(=O)NC4CCCC4)ccc32)c1`, the survival was 82% (inactive).
Next, `Cc1ccc(CCNC(=O)c2ccc3c(c2)N(Cc2cccc(C)c2)C(=O)c2ccccc2S3(=O)=O)cc1`: 72% (inactive).
As to `Cc1nc(Oc2ccccc2C)c2oc3ccccc3c2n1`, the survival was 101% (inactive).
On to `COc1ccc(NC(=O)C2=C(C)Nc3ncnn3C2c2ccc[nH]2)cc1` (centres undefined), for which the survival is 94% (inactive).
Next, `COc1ccc(CCNC(=O)CCCCn2c(=O)c3ccccc3n(CC(=O)Nc3c(C)cccc3C)c2=O)cc1OC`: 115% (inactive).
To `COc1cc(NC(=O)c2cc(-c3ccc4c(c3)OCO4)on2)cc(OC)c1OC` belongs 115% (inactive); to `COc1cccc(-c2nc(S(=O)(=O)c3ccc(Cl)cc3)c(NCc3ccccc3)o2)c1`, 180% (inactive).
Consider `CN(C)S(=O)(=O)c1ccc(C(=O)NCCSc2c(-c3ccc(Br)cc3)[nH]c3ccccc23)cc1`, for which the survival was 74% (inactive).
Turning to `CCC(=O)N1CCc2cc(Br)cc(S(=O)(=O)N3CCC(C(=O)Nc4cccc(C)c4)CC3)c21`, the survival is 80% (inactive).
Regarding `CCOc1ccc(C(=O)Nc2cc(-c3nc4ccccc4s3)ccc2OC)cc1`, the survival is 187% (inactive).
As to `COc1cccc(NC(=O)N(Cc2cn(C)c3ccccc23)C2CCCCC2)c1`, the survival was -12% (active).
Turning to `Cc1ccccc1OCC(=O)N(Cc1ccc(C(C)C)cc1)C1CCS(=O)(=O)C1` (centres undefined), the survival is 31% (active).
As for `Cc1cc(C)cc(NC(=O)c2sc3nc[nH]c(=O)c3c2C)c1`, the survival was 91% (inactive).
With `CCc1nnc(NC(=O)c2nc(SCc3ccc(F)cc3)ncc2Cl)s1`, the survival was 29% (active).
Next, `Cc1cc(C)cc(NC(=O)CCn2cnc3ccccc3c2=O)c1`: 77% (inactive).
To `COc1ccc(CNC(=O)Cc2coc3ccc(C)cc23)cc1` belongs 108% (inactive); to `O=C(CSc1nc2ccccc2nc1Cc1ccccc1F)Nc1cccc(C(F)(F)F)c1`, 35% (active); to `Cc1cc(C)cc(C(=O)Nc2ccc(-c3nc4ncccc4o3)cc2)c1`, 56% (inactive).
Take `O=C(CC(NCc1ccccc1)C(=O)O)NC1CCCCC1` (centres undefined): the survival was 102% (inactive).
For the compound `O=C1CC(c2ccc(Br)cc2)c2c(ccc3ccccc23)N1` (centres undefined), the survival was 32% (active).
For `CCOC(=O)c1scc(-c2ccccc2)c1S(=O)(=O)N1CCN(c2ccccc2OC)CC1`, the survival is 94% (inactive).
Regarding `COc1ccc(-n2nc(C(=O)N3CCN(c4ccccc4OC)CC3)c3c4ccccc4n(C)c3c2=O)cc1Cl`, the survival is 123% (inactive).
On to `CCCC(=O)Nc1cc(-c2nc3cccnc3s2)ccc1C`, for which the survival was 109% (inactive).
With `Cc1ccccc1Cn1c(=O)n(CCc2ccccc2)c(=O)c2ccccc21`, the survival is 64% (inactive).
For `Cc1cccc2sc(N(Cc3cccnc3)C(=O)Cc3ccccc3)nc12`, the survival was 81% (inactive).
For the compound `CCN(c1ccccc1)c1nnc(NC(=O)Nc2ccc(Br)c(C)c2)s1`, the survival was 89% (inactive).
Take `CCS(=O)(=O)N1CCc2cc(C(=O)Nc3ccc(C)c(Cl)c3)ccc21`: the survival is 98% (inactive).
Regarding `CCN(CC)CCNC(=O)c1ccc(-n2c(-c3ccccc3)cc3c2CCCC3)cc1`, the survival was 8% (active).
Next, `Cc1ccc(-c2nn(CCC(=O)Nc3ccc(Cl)c(Cl)c3)c(=O)c3ccccc23)cc1`: 53% (inactive).
For `COc1ccc(CNc2oc(-c3ccc(COc4ccc(Cl)cc4)o3)nc2C#N)cc1`, the survival is 97% (inactive).
With `O=C(NCCO)c1nc2ccccc2s1`, the survival was 73% (inactive).
Turning to `COC(=O)c1ccccc1NC(=O)c1nc(SCc2ccccc2C)ncc1Cl`, the survival is 79% (inactive).
Consider `O=S(=O)(c1ccccc1)N1CCC(n2cnc3ccccc32)CC1`, for which the survival was 78% (inactive).
In the case of `Cc1[nH]c2ccccc2c1C1N2CC3(C)CN1CC(C)(C2)C3=O` (centres undefined), the survival was 77% (inactive).
Consider `CCOc1ccc(CCNC(=O)CCSCc2cccc(Cl)c2)cc1OCC`, for which the survival is 81% (inactive).
On to `CCOc1ccc2c(c1)c(=O)c(S(=O)(=O)c1ccc(C)cc1)cn2Cc1ccccc1Cl`, for which the survival is 82% (inactive).
For the compound `CCOc1ccc(-c2nnc(SCC(=O)NCc3ccc(C)cc3)nc2-c2ccc(OCC)cc2)cc1`, the survival is 106% (inactive).
As for `COc1cccc(-c2nc(CS(=O)(=O)CC(=O)NCCc3ccc(Cl)cc3)c(C)o2)c1`, the survival is 63% (inactive).
Take `CCCCn1c(CCCNC(=O)c2cccc(C)c2)nc2ccccc21`: the survival was 55% (inactive).
With `COC(=O)c1ccc(CSc2nc3c([nH]c4ccccc43)c(=O)n2-c2ccc(Cl)cc2)o1`, the survival is 112% (inactive).
With `CSc1cccc(NS(=O)(=O)c2cn(C)c(C)n2)c1`, the survival was 75% (inactive).
For `COCCCNC(=O)C(=O)Nc1c2c(nn1-c1cccc(Cl)c1)CSC2`, the survival is 79% (inactive).
`Cc1cccc(OCCn2c(SCC(N)=O)nc3ccccc32)c1`: the survival is 121% (inactive).
In the case of `COc1ccc(CCNC(=O)CSCc2nc(-c3cccc(C)c3)oc2C)cc1OC`, the survival is 66% (inactive).
Consider `COc1ccc(Cl)cc1NS(=O)(=O)c1cc(Br)cc2c1N(C(=O)C1CC1)CC2`, for which the survival is 55% (active).
Regarding `CC(CNC(=O)Cn1ccc2cc(S(=O)(=O)N3CCCCCC3)ccc21)c1ccccc1` (centres undefined), the survival was 109% (inactive).
As to `Cc1cc(C)n2nc(C(=O)N/N=C/c3ccncc3)nc2n1`, the survival is 76% (inactive).
Regarding `CCOC(=O)c1c(NC(=O)COc2ccc(C(C)(C)C)cc2)sc2c1CCCC2`, the survival was 75% (inactive).
Turning to `COC(=O)c1ccccc1NC(=S)N(Cc1ccco1)Cc1cc2cc(C)ccc2[nH]c1=O`, the survival is 94% (inactive).
Regarding `CC(Oc1ccccc1F)C(=O)NCC1(N2CCOCC2)CCCCC1` (centres undefined), the survival is 61% (inactive).
`COc1ccc(-c2noc(-c3ccc(NC4CCCC4)c([N+](=O)[O-])c3)n2)cc1`: the survival was 108% (inactive).
Take `CC(C)COc1ccc(C(=O)Nc2nnc(S(=O)(=O)N(C)Cc3ccco3)s2)cc1`: the survival is 79% (inactive).
Take `COc1cc(CSc2ncc(CO)n2Cc2ccc(C)cc2)cc(OC)c1`: the survival is 92% (inactive).
Next, `CC(C)NC(=O)C1CCN(C(=O)c2cc3sccc3n2Cc2ccc(Cl)cc2)CC1`: 65% (inactive); `CCc1ccc(NC(=O)CC2C(=O)N(c3ccc(Cl)cc3)C(=O)N2Cc2cccs2)cc1` (centres undefined): 60% (inactive).
On to `O=C(CN1N=C(c2ccc(Cl)cc2)CCC1=O)NCCc1ccc(Cl)cc1`, for which the survival was 94% (inactive).
As to `CCNC(=O)C1CN(S(=O)(=O)c2ccccc2)CCN1S(=O)(=O)c1ccccc1` (centres undefined), the survival was 75% (inactive).
Turning to `O=C(CCS(=O)(=O)c1nc(-c2ccc3c(c2)OCO3)cc(C(F)(F)F)n1)Nc1ccc(F)c(Cl)c1`, the survival was 23% (active).
Next, `COC(=O)c1c(NC(=O)COc2ccc(C(C)C)cc2)sc2c1CCCC2`: 47% (inactive); `CCOc1ccc(/C=C(\C#N)C(=O)NCc2ccco2)cc1OC`: 113% (inactive); `COc1ccccc1N1CCN(C(=O)C2CCN(S(=O)(=O)c3cn(C)cn3)CC2)CC1`: 46% (active).
Turning to `CCN(CC)C(C)C#Cc1ccccc1` (centres undefined), the survival was 95% (inactive).
To `COc1ccc(S(=O)(=O)n2nc(C)c(S(=O)(=O)N3CCCCCC3)c2C)cc1OC` belongs 6% (active); to `COc1ccccc1C(=O)Nc1cc(-c2cccc(Br)c2)nn1-c1ccccc1`, 115% (inactive); to `CCc1ccc(-n2nc3cc(C)c(NC(=O)c4ccccc4C)cc3n2)cc1`, 89% (inactive).
Next, `COc1ccc(CNC(=O)c2ccc3c(c2)N(Cc2c(F)cccc2Cl)C(=O)CS3)cc1`: 124% (inactive); `Cc1cc2oc(C(=O)N(Cc3ccco3)Cc3ccccc3Cl)c(C)c2cc1C`: 43% (active).
Take `Cc1ccc(-n2c(=O)c3c(cnn3C)n(CC(=O)Nc3cccc(Cl)c3)c2=O)cc1`: the survival was 55% (active).
As to `Cc1ccc(C)c(N2CCN(C(=O)NCc3noc4ccccc34)CC2)c1`, the survival was 51% (inactive).
As for `Cc1cccc(CNC(=O)c2oc3c(c2C)-c2nn(Cc4cccc(Cl)c4)cc2CC3)c1`, the survival was 97% (inactive).
Consider `COc1ccc(CCN2C(=O)c3[nH]nc(-c4ccccc4O)c3C2c2ccc(O)c(OC)c2)cc1` (centres undefined), for which the survival was 30% (active).
To `O=c1oc2cc(O)ccc2cc1-c1nnc(Nc2ccccc2F)s1` belongs 59% (inactive).
Regarding `COc1cccc(CNC(=O)c2c(O)nc3ccccn3c2=O)c1`, the survival was 43% (active).
In the case of `Cc1ccc(Cn2cccc(NC(=O)c3ccncc3)c2=O)cc1`, the survival is 101% (inactive).
For the compound `COc1ccc(N2CCN(C(=O)Cc3coc4ccc(C)cc34)CC2)cc1`, the survival is 105% (inactive).
For the compound `CCOCCCN(Cc1ccco1)S(=O)(=O)c1cc2c(cc1C)NC(=O)CO2`, the survival is 64% (inactive).
With `Cn1c(=O)c2cc(C(=O)N3CCN(c4ccc(Cl)cc4)CC3)sc2c2ccccc21`, the survival was 56% (active).
For `CCOc1ccc(CCNC(=O)C2COc3ccccc3C2)cc1OCC` (centres undefined), the survival is 0% (active).
Next, `CCc1cccc(C)c1NC(=O)C1CCN(S(=O)(=O)c2cc(Br)cc3c2N(C(C)=O)CC3)CC1`: 59% (inactive); `Cc1ccc2c(c1)C(=O)C(=O)N2Cc1ccc(OCCC(C)C)cc1`: 93% (inactive); `Cc1ccc(OCC(=O)Nc2cc(-c3nc4ccccc4[nH]3)ccc2C)c(C)c1`: 78% (inactive).
